Screens from PubChem.
PglD inh: blocks C. jejuni PglD acetyltransferase activity. purified PglD enzyme, DTNB colorimetric CoA detection. inhibition, % at 12.5 µM. actives 0.098% (n = 360,000). AID 602405; in the data active = inhibition above about 16%, passing the limit was not always enough; inconclusive = no clear call, values can overlap the other calls
ALR H2O2 inh: inhibitors of human sulfhydryl oxidase ALR. purified ALR, DTT oxidation, H2O2 HRP-luminol luminescence. inhibition, % (test concentration not listed). actives 3.8% (n = 290,000). AID 485317;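 active = mean replicate inhibition above about 79%, with every replicate also reaching it, limit read from the data; inconclusive = only one of the two criteria met; inactive = mean below limit and not every replicate reaching it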
Target sequence (P55789 whole entry, looked up): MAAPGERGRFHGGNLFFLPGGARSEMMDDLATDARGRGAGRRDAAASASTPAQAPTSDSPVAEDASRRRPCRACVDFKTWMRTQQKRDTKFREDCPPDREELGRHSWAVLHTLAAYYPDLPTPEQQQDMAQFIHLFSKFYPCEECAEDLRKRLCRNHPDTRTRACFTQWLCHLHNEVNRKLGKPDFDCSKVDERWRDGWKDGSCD
CASP6 VEID inh: inhibitors of human caspase-6; actives 0.53% (n = 350,000); purified caspase-6, Z-VEID-R110 cleavage fluorescence; P55212; inhibition, % at 12.5 µM;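 active = mean inhibition across replicates at least about 35%, with every replicate also reaching that limit, limit read from the data; inconclusive = only one of the two criteria met; inactive = neither criterion met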;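 note: 0% = median of neutral control wells and 100% = no fluorescence left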
Target sequence (P55212 24-179 limits assumed): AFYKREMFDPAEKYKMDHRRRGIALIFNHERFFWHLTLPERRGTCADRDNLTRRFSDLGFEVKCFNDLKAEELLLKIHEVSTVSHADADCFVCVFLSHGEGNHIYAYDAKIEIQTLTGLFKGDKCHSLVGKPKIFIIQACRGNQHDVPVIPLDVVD
Target sequence (P55212 194-293 limits assumed): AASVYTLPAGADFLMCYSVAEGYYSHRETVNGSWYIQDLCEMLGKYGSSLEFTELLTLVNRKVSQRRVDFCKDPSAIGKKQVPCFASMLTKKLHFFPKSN
CFTR F508del cor: correctors of CFTR F508del function in bronchial epithelial cells; actives 0.36% (n = 350,000); CFBE cells, YFP halide quenching; stimulated with forskolin plus potentiator P3; % fluorescence drop versus neutral controls; activity (quench increase), % at 7.58 µM;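 active = mean added fluorescence quench of at least 8% versus neutral control, with both replicates also reaching 8%; inconclusive = only one of the mean or replicate conditions met; inactive = mean below 8% and not both replicates reaching 8%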;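 note: cells transiently co-express mutant CFTR-F508del with the halide-sensitive YFP; corrector assay measuring rescue of mutant channel to the surface after 24 h compound exposure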
NSD2 inh: blocks human histone methyltransferase NSD2; O96028; NSD2 peptide methylation, AlphaScreen, 120 min; inhibition, % at 12.5 µM; actives 0.54% (n = 310,000); in the data active = inhibition above about 50%
Env fusion inh: blocks HIV Env-driven cell-cell fusion; HeLa-JRFL Env/CEM21 cell fusion, luciferase; inhibition, % at 12.3 µM; actives 1.1% (n = 360,000);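 active = mean replicate inhibition score of at least 50 and every replicate individually at or above 50; inconclusive = only one of the two criteria met; inactive = mean below 50 and not all replicates reaching 50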;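 note: 0% = plate neutral controls and 100% = maraviroc near 300 nM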
An asterisk follows results filed as active; ? = inconclusive; . = no result shown; [ ] = remark or other dose. Shown are actives, neighbours in structure and some others; about 4.1% of the full set was active somewhere.

SMILES | PglD inh | ALR H2O2 inh | CASP6 VEID inh | CFTR F508del cor | NSD2 inh | Env fusion inh
O=C1CN(S(=O)(=O)Cc2ccccc2)C[C@H]2[C@@H](c3ccc(C#Cc4ccccc4)cc3)[C@@H](CO)N12 | . | . | 5.3 | 7.0 | . | .
COc1ccc2c3c(n(C)c2c1)[C@H](CO)N(C(C)=O)CC31CN(C(=O)NC(C)C)C1 | . | . | . | 1.0 | . | .
COc1cc(C2C(C#N)=C(N)N(c3ccc(F)cc3)C3=C2S(=O)(=O)CC3)ccc1O (configuration not stated) | . | 88.4* | 5.3 | -1.0 | 11.6 | 12.8
COC(=O)C(C)N(C(=O)c1cccc2ccccc12)c1c(C)cccc1C (configuration not stated) | . | -8.0 | . | . | 2.2 | 77.9*
O=C(Nc1sc2c(c1C(=O)O)CCC2)c1ccco1 | -4.6 | 11.0 | 5.0 | . | -1.1 | -39.2
CCC(=O)Nc1ccc2c(c1)C(=O)N(C)C[C@H](OC)[C@H](C)CN(C(=O)CN1CCOCC1)[C@@H](C)CO2 | . | . | . | -0.8 | . | .
CC(C)Cc1nc2ccc(N)cc2[nH]1 | -3.8 | 99.6* | -4.7 | -2.7 | 9.4 | 5.3
CCCOc1cccc(C2C(C(=O)c3cc4ccccc4o3)=C(O)C(=O)N2c2cc(C)on2)c1 (configuration not stated) | -4.7 | 11.0 | . | 1.3 | -2.3 | 4.3
Oc1cc(O)c2c(c1)O[C@H](c1ccc(O)c(O)c1)[C@@H](O)C2 | 5.2 | 95.4* | . | 1.0 | . | -13.6
Cc1cc(C)n(CCc2nc(-c3ccc(F)cc3)cs2)n1 | . | 3.9 | 0.6 | . | 0.8 | -12.3
O=[N+]([O-])c1ccc(CSc2nc3ccccc3[nH]2)cc1 | 2.3 | . | -1.8 | . | 3.1 | -60.1
CC1(C(=O)NCc2cccs2)Cc2c(-c3ccc4c(c3)OCO4)ccnc2O1 (configuration not stated) | 3.4 | . | 2.6 | 9.5* | 1.1 | -307.6
COc1ccc(CNC(=O)CS(=O)Cc2nc(-c3ccccc3C)oc2C)cc1 (configuration not stated) | -4.5 | 99.2* | -0.4 | -1.4 | . | 29.3
C=CCn1c(N)c(C(=O)N2CCN(C)CC2)sc1=S | -11.2 | 98.5* | -3.3 | . | 1.9 | -86.2
CN(C)c1ccc(/C=N/NC(=O)CSc2ccccn2)cc1 | -0.8 | 98.7* | 2.1 | 1.3 | 7.7 | -13.4
CCC1(CC)C(=O)NC(=S)N=C1N | 7.4 | . | -0.2 | -1.1 | -2.7 | -4.5
CCOc1cc(CNc2ccc3c(c2)OCCO3)cc(Br)c1OCC(N)=O | -7.3 | 46.9 | . | . | 4.0 | .
O=C(Nc1ccc2c(c1)CCC2)c1ccccc1 | 0.2 | 93.2* | -1.4 | -2.9 | -3.4 | .
Cc1noc(C)c1S(=O)(=O)N(C)C[C@@H]1OCCCC[C@@H](C)Oc2ccc(NC(=O)Nc3ccc(C(F)(F)F)cc3)cc2C(=O)N([C@H](C)CO)C[C@H]1C | -2.0 | . | 0.6 | 1.6 | . | 83.2*[16.7 µM]
O=C(Nc1ccc(N2CCOCC2)cc1)c1ccncc1 | 6.7 | -5.5 | . | . | 9.7 | .
CC(C)(Cc1ccc(O)cc1)NC(=O)CC(=O)N/N=C/c1ccc(Cl)cc1 | -1.3 | 15.8 | -0.1 | 1.5 | -3.0 | -62.5
O=C1c2c(O)cc(O)cc2O[C@H](c2ccc(O)c(O)c2)[C@H]1O | 5.8 | 99.2* | 7.0 | 2.1 | . | 16.5
Cc1ccc(CN2CCN(/N=C/c3ccc(C(=O)O)cc3)CC2)cc1 | -8.0 | 0.9 | . | . | -3.1 | 7.6
CC(C)C[C@@]12C(=O)N(c3cccc(F)c3)C(=O)N1[C@H](c1ccc(F)cc1)[C@@H]1C(=O)N(C3CCCCC3)C(=O)[C@@H]12 | -3.7 | -4.4 | -1.8 | 1.6 | . | 9.3
Cc1nc(C)c(-c2csc(Nc3ccc(O)c(C(=O)O)c3)n2)s1 | 0.4 | 88.6* | 5.1 | -1.2 | 3.1 | -11.6
SMILES | PglD inh | ALR H2O2 inh | CASP6 VEID inh | CFTR F508del cor | NSD2 inh | Env fusion inh
CCCOc1ccc(Cn2c(C)nc([N+](=O)[O-])c2SCC(O)COC)cc1[N+](=O)[O-] (configuration not stated) | 2.6 | 99.0* | . | . | . | ?
N#Cc1c(-c2ccccc2)cc(-c2ccc3c(c2)OCO3)[nH]c1=O | 4.2 | -0.4 | 0.8 | 3.5 | -3.0 | 4.9
C[C@@H]1CCCCO[C@H](CN(C)Cc2ccncc2)[C@H](C)CN([C@H](C)CO)C(=O)c2cc(NC(=O)Nc3ccc(C(F)(F)F)cc3)ccc2O1 | -0.5 | . | 1.0 | 5.5 | . | 20.5[16.7 µM]
CC[C@@H]1[C@H]2CCCC(=O)N3CC[C@@H](C[C@@H]1Nc1ccccc1)[C@@H]23 | 8.7 | 98.8* | 15.2 | 0.0 | . | -3.0
CC(C)n1c(NCCO)nc2ccccc21 | . | 19.9 | -0.8 | 1.1 | 1.9 | -2.3
C[C@@H]1CCCCO[C@@H](CN(C)C(=O)NC2CCCCC2)[C@H](C)CN([C@@H](C)CO)C(=O)c2cc(NC(=O)Nc3ccc(C(F)(F)F)cc3)ccc2O1 | -4.3 | . | 1.1 | 2.5 | . | 14.5[16.7 µM]
O=C(Oc1ccc(-c2csnn2)cc1)c1cccs1 | 2.0 | -7.0 | -2.1 | -3.5 | -4.1 | 3.9
COCCNC(=O)CCn1nc(-c2ccc(C)cc2)c2ccccc2c1=O | -5.6 | -9.6 | -0.1 | -3.0 | -3.2 | 7.2
O=C(Nc1nnc(C2CC2)o1)c1ccc(S(=O)(=O)N2CCCc3ccccc32)cc1 | -0.8 | 96.4* | -2.5 | -2.9 | . | 26.4
CC(C)CNC(=O)c1ccccc1NC(=O)c1ccc(CSc2ccccc2)cc1 | -3.9 | -3.3 | 1.8 | . | -0.6 | 12.2
CC1(C)CC(=O)C(C(C2=C(O)CC(C)(C)CC2=O)c2ccc(O)c([N+](=O)[O-])c2)=C(O)C1 | . | 97.4* | 6.9 | . | 13.3 | -2.6
Cc1nc([N+](=O)[O-])c(Br)n1CC(=O)c1ccc(Cl)cc1 | . | 97.2* | . | . | 13.4 | .
COc1ccc(NC(=O)Nc2ccc3c(c2)C(=O)N([C@@H](C)CO)C[C@H](C)[C@H](CN(C)Cc2ccc(Cl)c(Cl)c2)OCCCC[C@@H](C)O3)cc1 | 3.9 | . | -3.1 | 1.5 | . | 32.9[16.7 µM]
Cc1ccc(-c2nc(CS(=O)CC(=O)NCCN(CC(C)C)CC(C)C)c(C)o2)cc1 (configuration not stated) | 3.4 | 99.2* | . | . | -0.5 | 21.8
C[C@H](NC(=O)C[C@H]1C[C@@H]2c3cc(NC(=O)Cc4ccncc4)ccc3O[C@@H]2[C@H](CO)O1)c1ccccc1 | -1.4 | . | -2.1 | 2.0 | . | -12.1[16.7 µM]
Cc1noc(C)c1NC(=O)NCC[C@@H]1CC[C@H](NC(=O)c2ccc(F)cc2)[C@H](CO)O1 | -7.9 | . | -92.1 | 0.4 | . | -0.5[16.7 µM]
COc1ccc(NCc2ccc(OC)c(Cn3ccnc3)c2)c(OC)c1 | -7.1 | 98.9* | -1.4 | -0.1 | 16.7 | -12.2
CCCNC(=O)C[C@@H]1CC[C@@H]2[C@H](COC[C@H](O)CN2Cc2ccc(Cl)c(Cl)c2)O1 | -1.6 | . | 0.8 | 0.4 | . | .
COc1cc(NS(=O)(=O)c2ccc(NC(=O)COc3cccc(C)c3)cc2)nc(OC)n1 | -1.0 | 98.3* | -3.0 | -0.4 | 0.7 | 2.2
Cc1ccc(NCc2nnc3n2CCCCC3)c(C)c1 | . | 98.7* | -2.4 | -4.0 | . | 10.0
COc1ccc2c3c(n(C)c2c1)[C@H](CO)N(C(=O)C1CC1)CC31CCN(C(=O)Nc2cccc(F)c2)CC1 | . | . | 0.1 | -2.3 | . | .
CCCC(=O)n1nc(-c2ccc(C)cc2)nc1NCc1ccco1 | -5.7 | 89.6* | 3.4 | 4.8 | -4.2 | -7.6
COc1cccc(S(=O)(=O)N[C@@H]2CC[C@@H](CCN)O[C@@H]2CO)c1 | 11.1 | . | -2.4 | 0.4 | . | 18.2[16.7 µM]
c1ccc(CN2CN=C(Nc3nc4ccccc4s3)NC2)cc1 | -4.0 | . | . | . | 0.6 | 13.2
